Test results reported in ChEMBL document CHEMBL4808148, “HDAC6 screening dataset using tau-based substrate in an enzymatic assay yields selective inhibitors and activators” (2021).
Where “and” joins values, the source holds several entries; their conditions need not be identical. Identical values can stand only once. Out of some 5,600 compounds screened, about 150 (2.7%) showed an effect of 50% or more. Many of the other results were omitted from the sample, so strong results are more common in it than they were. Residues, ends and D or L forms follow the SMILES beside them.

What was measured:
[1] = molecular target: T1, Protein deacetylase HDAC6 (Homo sapiens) (UniProt Q9UBN7); settings: at 10 µM
T1 sequence (whole entry): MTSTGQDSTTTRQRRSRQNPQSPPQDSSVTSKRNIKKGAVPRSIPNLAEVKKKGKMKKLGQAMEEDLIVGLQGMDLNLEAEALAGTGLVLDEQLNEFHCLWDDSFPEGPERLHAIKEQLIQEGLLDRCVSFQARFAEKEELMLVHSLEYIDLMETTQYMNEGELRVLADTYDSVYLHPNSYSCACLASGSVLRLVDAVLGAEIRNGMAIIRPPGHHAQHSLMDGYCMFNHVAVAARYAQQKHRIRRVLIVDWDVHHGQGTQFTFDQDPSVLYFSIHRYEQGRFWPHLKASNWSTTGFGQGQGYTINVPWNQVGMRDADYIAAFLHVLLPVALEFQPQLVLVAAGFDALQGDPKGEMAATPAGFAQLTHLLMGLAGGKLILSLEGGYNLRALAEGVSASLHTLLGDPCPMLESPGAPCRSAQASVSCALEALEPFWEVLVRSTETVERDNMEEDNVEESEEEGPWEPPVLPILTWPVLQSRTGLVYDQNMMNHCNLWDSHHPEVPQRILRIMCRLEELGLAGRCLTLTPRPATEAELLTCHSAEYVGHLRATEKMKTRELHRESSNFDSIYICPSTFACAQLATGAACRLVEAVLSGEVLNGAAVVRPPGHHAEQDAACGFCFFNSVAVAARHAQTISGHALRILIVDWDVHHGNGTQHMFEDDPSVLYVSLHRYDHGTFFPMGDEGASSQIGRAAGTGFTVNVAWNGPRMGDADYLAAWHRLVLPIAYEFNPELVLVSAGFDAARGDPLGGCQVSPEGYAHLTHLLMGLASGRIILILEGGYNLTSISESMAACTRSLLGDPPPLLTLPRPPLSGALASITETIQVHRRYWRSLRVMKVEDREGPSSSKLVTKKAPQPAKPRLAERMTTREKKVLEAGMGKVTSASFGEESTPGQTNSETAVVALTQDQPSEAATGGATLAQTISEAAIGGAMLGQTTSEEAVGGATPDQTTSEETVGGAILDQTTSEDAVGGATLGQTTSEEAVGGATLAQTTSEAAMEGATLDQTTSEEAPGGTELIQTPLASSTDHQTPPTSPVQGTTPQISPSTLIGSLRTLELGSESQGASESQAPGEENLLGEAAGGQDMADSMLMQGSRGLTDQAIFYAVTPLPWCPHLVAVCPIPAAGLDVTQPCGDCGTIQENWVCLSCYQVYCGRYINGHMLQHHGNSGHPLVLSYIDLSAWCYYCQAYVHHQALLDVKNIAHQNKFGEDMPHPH

[2] = molecular target: Protein deacetylase HDAC6 (Homo sapiens) (UniProt Q9UBN7); settings: at 10 µM; remark: listed apart in the source

**Q.** `CC(=O)NS(=O)(=O)c1ccc(NC(=O)c2ccccc2C(=O)O)cc1` was tested. Which inhibition [1] did it give?
**A.** The inhibition was -6.68%.

**Q.** `CN[C@@H]1[C@@H](O[C@H]2O[C@H](CO)[C@@H](N)[C@H](O)[C@H]2O)O[C@H]2C[C@@H](N)[C@H](O[C@H]3[C@H](O)[C@@H](O)[C@H](N)C[C@@H]3N)O[C@@H]2[C@@H]1O` was tested. Which inhibition [1] did it give?
**A.** The inhibition was 10.2%.

**Q.** Which inhibition [1] does the source give for `Cc1cc(/C=C2\SC(=O)N(c3ccccc3)C2=O)c(C)n1-c1cccnc1` here?
**A.** Its inhibition is 66.1%.

**Q.** Which inhibition [1] does the source give for `CC(C)Oc1ccc(-c2cnc3c(-c4ccnc5ccccc45)cnn3c2)cc1` here?
**A.** Its inhibition is -1.97%.

**Q.** How did the inhibition [1] turn out when `O=C(NO)c1cnc(N2CCN(S(=O)(=O)c3ccc4ccccc4c3)CC2)nc1` was run?
**A.** Its inhibition is 96.2%.

**Q.** `C[C@H](N/C(=N/C#N)Nc1cccc2ncccc12)c1ccccc1` was tested. Which inhibition [1] did it give?
**A.** The inhibition was -5.84%.

**Q.** Which inhibition [1] does the source give for `c1ccc(CCNc2nc(-c3ccccc3)cs2)cc1` here?
**A.** Its inhibition is 83.7%.

**Q.** Which inhibition [1] does the source give for `C[C@H](Nc1cc(NS(=O)(=O)N2CCC2)nc(SCc2cccc(F)c2F)n1)[C@@H](O)CO` here?
**A.** Its inhibition is -3.66%.

**Q.** Which inhibition [1] does the source give for `COc1cc(C(=O)NCCCCCC(=O)O)cc(OC)c1OC` here?
**A.** The inhibition was -4.19%.

**Q.** With `CCOc1c(N2CCOCC2)cnn(C)c1=O` as the compound, how does the inhibition [1] read?
**A.** The inhibition was 2.39%.

**Q.** With `CC(=O)N1CCC[C@H]1C(=O)N[C@@H](Cc1cnc[nH]1)C(=O)N[C@@H](CO)C(=O)N[C@@H](CS)C(=O)N[C@@H](CC(N)=O)C(N)=O` (Ac-PHSCN-NH2) as the compound, how does the inhibition [1] read?
**A.** Its inhibition is -4.4%.

**Q.** `CS(=O)(=O)c1ccc(-c2cnc(N)c(C(=O)Nc3ccccc3)n2)cc1` was tested. Which inhibition [1] did it give?
**A.** The inhibition was 2.63%.

**Q.** How did the inhibition [1] turn out when `N=C(N)NC(=O)c1nc(Cl)c(N)nc1N` was run?
**A.** Its inhibition is -8.95%.

**Q.** For `Cc1ccc(S(=O)(=O)Nc2ccc3c(c2)c(C(=O)C(F)(F)F)cn3CC(=O)N[C@@H](CC(C)C)C(=O)O)cc1`, which inhibition [1] is on record?
**A.** The inhibition was -4.82%.

**Q.** How did the inhibition [1] turn out when `Cc1nc(NS(=O)(=O)c2ccc(N)cc2)oc1C` was run?
**A.** Its inhibition is 32.6%.

**Q.** Which inhibition [2] does the source give for SATRAPLATIN, CHEMBL3833367 here?
**A.** Its inhibition is -6.7%.

**Q.** For `COc1cccc(OC)c1-c1ccc(C[C@H](NC(=O)c2c(Cl)cccc2Cl)C(=O)O)cc1`, which inhibition [1] is on record?
**A.** Its inhibition is -2.4%.

**Q.** Which inhibition [1] does the source give for `O=c1c(O)c(-c2ccc(O)c(O)c2)oc2cc(O)cc(O)c12` here?
**A.** The inhibition was 49.9%.

**Q.** For `COCCN(C(=O)c1cc(OC)c(OC)c(OC)c1)c1nc(-c2ccccc2)cs1`, which inhibition [1] is on record?
**A.** The inhibition was -3.54%.

**Q.** Which inhibition [1] does the source give for `OCCCCO` here?
**A.** Its inhibition is -0.89%.

**Q.** With `O=C(Nc1ccc(Cl)cc1)Nc1ccc(Cl)c(Cl)c1` as the compound, how does the inhibition [1] read?
**A.** The inhibition was -2.56%.

**Q.** How did the inhibition [1] turn out when `Cc1c(NC(=O)c2cc3c(s2)CCCC3)cccc1-c1cn(C)c(=O)c(Nc2ccc(C3C(=O)N(C)CCN3C)cc2)n1` (racemic) was run?
**A.** Its inhibition is -2.69%.

**Q.** Which inhibition [1] does the source give for `NC1CCC(N[C@@H]2C[C@H]2c2ccccc2)CC1` (some centres undefined) here?
**A.** The inhibition was -0.23%.

**Q.** Which inhibition [1] does the source give for `CC(=O)N(O)[C@@H]1c2cc(C#N)ccc2OC(C)(C)[C@H]1O` here?
**A.** Its inhibition is -2.08%.

**Q.** `Cc1cn2c(N)c(Cl)cc(C(=O)NCC3CCN(CC(C)C)CC3)c2n1` was tested. Which inhibition [1] did it give?
**A.** Its inhibition is 4.88%.

**Q.** How did the inhibition [1] turn out when `CC(=O)Oc1ccccc1C(=O)Nc1ncc([N+](=O)[O-])s1` was run?
**A.** Its inhibition is 98.3%.

**Q.** `O=C(N[C@H]1CCN(C(=O)c2cc(C(F)(F)F)cc(C(F)(F)F)c2)[C@H](Cc2ccc(Cl)cc2)C1)c1ccnc2ccccc12` was tested. Which inhibition [1] did it give?
**A.** Its inhibition is -1.37%.

**Q.** How did the inhibition [1] turn out when `CS(=O)(=O)OC[C@H](O)[C@@H](O)COS(C)(=O)=O` was run?
**A.** Its inhibition is 2%.

**Q.** With `CCCCCCCCC(=O)N[C@H](CN1CCCC1)[C@H](O)c1ccc2c(c1)OCCO2` as the compound, how does the inhibition [1] read?
**A.** The inhibition was 6.86%.

**Q.** `CN(C)c1nc(N)c(C(=O)Nc2cccnc2)nc1Cl` was tested. Which inhibition [1] did it give?
**A.** The inhibition was 80.9%.

**Q.** How did the inhibition [1] turn out when `COC(=O)C1=C(C)N(C)C(C)=C(C(=O)OC)C1c1ccc(C(F)(F)F)cc1` was run?
**A.** The inhibition was 1.92%.

**Q.** For `CCOC(=O)[C@H](CCc1ccccc1)N[C@@H](C)C(=O)N1Cc2cc(OC)c(OC)cc2C[C@H]1C(=O)O`, which inhibition [1] is on record?
**A.** Its inhibition is -3.25%.

**Q.** For `O=C(CCCS)NC1CCN(C(=O)COc2ccc(Cl)cc2Cl)CC1`, which inhibition [1] is on record?
**A.** The inhibition was 7.84%.

**Q.** `CNC(=O)c1cccc2cc(Oc3ccnc4cc(OCC5(N)CC5)c(OC)cc34)ccc12` was tested. Which inhibition [1] did it give?
**A.** Its inhibition is 11.4%.

**Q.** With `O=C(Nc1ccccc1C(=O)Nc1ccc(CCO)cc1)c1ccc([N+](=O)[O-])cc1` as the compound, how does the inhibition [1] read?
**A.** Its inhibition is 19.2%.

**Q.** How did the inhibition [1] turn out when `CCc1nc2c(C)nc(C)cc2n1-c1ccc(CCNC(=O)NS(=O)(=O)c2ccc(C)cc2)cc1` was run?
**A.** Its inhibition is -2.18%.

**Q.** Which inhibition [1] does the source give for `C#CC1(OCC(O)CN2CCN(c3cccc(C(F)(F)F)c3)CC2)CCCCC1` (centres undefined) here?
**A.** The inhibition was 3.19%.

**Q.** How did the inhibition [1] turn out when `Cc1cc(O)c2c(c1)C(=O)c1cc(O)cc(O)c1C2=O` was run?
**A.** The inhibition was 90.2%.

**Q.** Which inhibition [1] does the source give for `NC[C@H]1O[C@H](O[C@H]2[C@H](O[C@@H]3O[C@H](CO)[C@@H](O)[C@H]3O)[C@@H](O)[C@H](N)C[C@@H]2N)[C@H](N)[C@@H](O)[C@@H]1O` here?
**A.** Its inhibition is -5.95% and -3.47%.

**Q.** With `O=C1NN(C(=O)Nc2ccc(Br)cc2)[C@@H](c2ccccc2)[C@@H]1c1ccccc1` as the compound, how does the inhibition [1] read?
**A.** Its inhibition is 13.1%.

**Q.** For `O=C(/C=C/c1ccc2ccccc2n1)c1ccncc1`, which inhibition [1] is on record?
**A.** The inhibition was 77.3%.

**Q.** For `Cn1c(COc2ccc(CC3SC(=O)NC3=O)cc2)nc2ccccc2c1=O` (centres undefined), which inhibition [1] is on record?
**A.** The inhibition was 6.76%.

**Q.** How did the inhibition [1] turn out when `CC(C)C(=O)SCCCCC[C@H](NC(=O)OC(C)(C)C)C(=O)NC12CC3CC(CC(C3)C1)C2` was run?
**A.** The inhibition was 52.4%.

**Q.** Which inhibition [1] does the source give for `CCOC(=O)C1=C(N)Oc2ccc(Br)cc2[C@H]1[C@H](C#N)C(=O)OCC` here?
**A.** Its inhibition is 13.4%.
